# Data taken from PubChem BioAssay AID651551 (Sanford-Burnham Center for Chemical Genomics, 2012).
# Assay: GAPDH versus PEG-3 reporter suppression – cell-based, luminescence, counter-screen for PEG-3 promoter inhibitor project, SAR follow-up (AID 651551)
# Conditions: HeLa PEG-Prom / GAPDH luciferase reporter, 6 or 24 h, run 1, 24 h; at 99 µM (top of the series)
row,Structure (SMILES),inhibition % (higher = more inhibition) [%]
1,Cc1nc(NC(=O)c2ccccc2)sc1-c1csc(Nc2cccc(Cl)c2C)n1,43.1
2,CCCn1nc(C(=O)Nc2nc(-c3ccncc3)cs2)c2ccccc2c1=O,88.9
3,O=C(Nc1nccs1)c1nn(-c2ccccc2)c(=O)c2ccccc12,38.3
4,Cc1cc(NC(=O)c2ccccc2C(F)(F)F)n(-c2nc3ccccc3[nH]2)n1,97.3
5,Cc1nc(NC(=O)c2ccccc2)sc1-c1csc(Nc2ccccc2Cl)n1,22.6
6,Cc1cc(NC(=O)c2cccc(C)c2C)n(-c2nc3ccccc3[nH]2)n1,27.5
7,Cc1cc(NC(=O)c2ccccc2C)n(-c2nc3ccccc3[nH]2)n1,57.6
8,COCCCNC(=O)c1ccc(Cn2c(=O)c3ccccc3n(Cc3ccccc3C#N)c2=O)cc1,73.3
9,COc1ccc(-n2nc(C(=O)NCC(=O)Nc3cccc(OC)c3)c3ccccc3c2=O)cc1,28.1
10,O=C(Nc1nc(-c2ccccc2)cs1)c1nn(-c2ccccc2)c(=O)c2ccccc12,23.5
11,COc1ccc(-n2nc(C(=O)NCC(=O)Nc3ccc(OC)c(OC)c3)c3ccccc3c2=O)cc1,84.2
12,CCCn1nc(C(=O)Nc2nc(-c3ccccn3)cs2)c2ccccc2c1=O,73.2
13,CCn1nc(C(=O)Nc2nc(-c3ccccn3)cs2)c2ccccc2c1=O,32.8
14,Cc1ccc(Cl)cc1Nc1nc(-c2sc(NC(=O)c3ccco3)nc2C)cs1,78
15,CCCn1nc(C(=O)Nc2nc3ccccc3s2)c2ccccc2c1=O,37.5
16,COc1ccc(-n2nc(C(=O)NCC(=O)Nc3cc(OC)c(OC)c(OC)c3)c3ccccc3c2=O)cc1OC,69.6
17,Cc1cc(NC(=O)c2ccccc2)n(-c2nc3ccccc3n2C)n1,6.34
18,O=C(Nc1nc2ccccc2s1)c1nn(-c2ccccc2)c(=O)c2ccccc12,40.7
19,CCn1cc(C(=O)NCc2ccco2)c(=O)c2cc(S(=O)(=O)N3CCCC3)ccc21,56.3
20,COc1ccccc1Nc1nc(-c2sc(NC(=O)c3ccco3)nc2C)cs1,68.4
21,Cc1nc(NC(=O)c2ccccc2)sc1-c1csc(Nc2ccccc2)n1,92
22,Cc1cc(NC(=O)c2ccccc2)n(-c2nc3ccccc3[nH]2)n1,14.1
23,COc1ccc(Cl)cc1Nc1nc(-c2sc(NC(=O)c3ccccc3)nc2C)cs1,74.9
